Compounds with a hit are over-represented: about 13% of the library has one in this group of screens.
USP30 inh: blocks human USP30 ubiquitin-rhodamine cleavage. inhibition, % at 25 µM. Q70CQ3. 5.3% of 47,000 active. purified USP30, Ub-rhodamine cleavage fluorescence. AID 1645860
USP17 inh: inhibitors of human USP17 deubiquitinase | purified USP17, Ub-rhodamine cleavage fluorescence, 3 h | inhibition, % at 50 µM | 6.5% of 47,000 active | AID 1645855
USP8 block: inhibitors of human USP8 deubiquitinase; P40818; purified USP8, Ub-rhodamine cleavage fluorescence, 30 min; inhibition, % at 20 µM; 4.2% of 47,000 active
USP28 inh: blocks human USP28 ubiquitin-rhodamine cleavage; AID 1645857; purified USP28, Ub-rhodamine cleavage fluorescence, 30 min; Q96RU2; 3% of 47,000 active; inhibition, % at 25 µM
Target sequence (Q96RU2 whole entry, looked up): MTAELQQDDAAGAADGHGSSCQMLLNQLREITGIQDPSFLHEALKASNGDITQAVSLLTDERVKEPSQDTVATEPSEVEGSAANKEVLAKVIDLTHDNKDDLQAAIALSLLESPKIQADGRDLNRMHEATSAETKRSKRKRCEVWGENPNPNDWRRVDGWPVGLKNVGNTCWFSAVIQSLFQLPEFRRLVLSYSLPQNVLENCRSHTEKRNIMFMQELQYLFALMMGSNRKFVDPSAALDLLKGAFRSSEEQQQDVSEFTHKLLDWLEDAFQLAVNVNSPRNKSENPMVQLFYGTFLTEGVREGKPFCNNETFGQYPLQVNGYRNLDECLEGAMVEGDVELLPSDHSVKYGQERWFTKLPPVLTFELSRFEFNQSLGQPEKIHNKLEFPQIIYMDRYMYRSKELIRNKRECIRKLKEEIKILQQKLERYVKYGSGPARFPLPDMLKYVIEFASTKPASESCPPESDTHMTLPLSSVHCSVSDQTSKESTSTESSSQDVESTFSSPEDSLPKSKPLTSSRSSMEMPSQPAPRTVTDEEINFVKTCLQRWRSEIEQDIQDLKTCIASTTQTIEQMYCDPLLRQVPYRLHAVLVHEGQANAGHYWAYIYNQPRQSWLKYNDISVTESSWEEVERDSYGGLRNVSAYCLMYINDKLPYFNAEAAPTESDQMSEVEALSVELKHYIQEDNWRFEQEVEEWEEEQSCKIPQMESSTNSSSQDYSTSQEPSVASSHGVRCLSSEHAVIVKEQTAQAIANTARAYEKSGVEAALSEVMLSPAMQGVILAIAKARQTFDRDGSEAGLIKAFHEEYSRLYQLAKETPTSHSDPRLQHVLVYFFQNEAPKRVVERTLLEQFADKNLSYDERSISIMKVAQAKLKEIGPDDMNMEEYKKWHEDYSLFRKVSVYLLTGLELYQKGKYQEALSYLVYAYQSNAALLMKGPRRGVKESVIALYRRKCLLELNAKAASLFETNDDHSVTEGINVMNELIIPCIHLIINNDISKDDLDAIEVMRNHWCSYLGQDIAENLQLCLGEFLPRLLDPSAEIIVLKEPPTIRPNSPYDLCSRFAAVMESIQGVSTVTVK
Each line names hits and unclear results; the compound was inactive in the other large screens. Rule as the data show it: active = inhibition above about 30%; inactive = the rest.

Cc1ccc(-c2ncc(C(=O)Nc3ccccc3Br)c(-c3ccncc3)n2)cc1	none
COc1ccc(OC)c(C(=O)Nc2ccc3c(c2)NC(=O)C(C)O3)c1 (configuration not stated)	none
COC(=O)c1ccc2c(=O)n(CCCCCC(=O)NCCc3ccc(S(N)(=O)=O)cc3)c(=O)[nH]c2c1	USP30 inh 88, USP8 block 82, USP28 inh 86
CCC(C(=O)Nc1cccc2nsnc12)c1ccccc1 (configuration not stated)	USP8 block 37.4
CCN(CC)C(=O)C1CCN(Cc2ccc(OCc3ccccc3)cc2)CC1	none
Cc1ccc(CNC(=O)c2cc3occc3c(Nc3ccccc3)n2)cc1	USP17 inh 49.4, USP8 block 57.3
CCN(CC)C(=O)c1sc(NC(=O)/C=C/c2c(F)cccc2Cl)c(C#N)c1C	USP17 inh 62
COCCN1C[C@@]23CN(C(=O)c4cnccn4)C[C@@H](C[C@@H]2S1(=O)=O)O3	none
COc1ccc(/C=C/C(=O)Nc2ccc(Cl)c(-c3nc4ncccc4o3)c2)cc1	USP8 block 58
Cc1nccc(CN2CCC3(CC2)Nc2cc(Cl)ccc2C2=NCCN23)n1	none
O=c1[nH]c(-c2ccncc2)nc2c1CCN(Cc1cccn1-c1cccnc1)C2	USP8 block 57.9
Cc1ccc(CNC(=O)C2CCN(c3cnc4nccnc4c3)CC2)cc1	none
Cc1ccc(-c2nc(C)c(C(=O)N3CCN(CCO)CC3)s2)cc1	none
CC(C)COC1CC2(CCN(S(=O)(=O)c3cn(C)cn3)CC2)C1	none
CC(C)(C)c1ccc(S(=O)(=O)Nc2ccc(Cc3ccncc3)cc2)cc1	USP30 inh 36
COc1cccc(C(=O)Nc2ccc(SC(C(=O)Nc3ccccc3)c3ccccc3)cc2)c1 (configuration not stated)	none
Fc1ccc(CNc2cc(-n3cccn3)ncn2)cc1	none (no result: USP17 inh)
O=C(c1cc(F)cc(F)c1)N1CCCC(c2[nH]nc3nccnc23)C1 (configuration not stated)	none
CCCCOc1ccc(-c2cc(C(=O)NC(C)c3ccc(C)c(C)c3)c3ccccc3n2)cc1 (configuration not stated)	none
Cc1ccc(C)c(NC(=O)CC2C(=O)N(Cc3ccccn3)c3nc4ccccc4n32)c1 (configuration not stated)	none
COc1ccc(C2C(C(N)=O)=C(C)Nc3nc(SCc4ccccc4)nn32)cc1 (configuration not stated)	none
Cc1nc(-c2cc(C)[nH]n2)cc(C2CCCN(S(C)(=O)=O)C2)n1 (configuration not stated)	none
Cc1cccc(CNC(=O)C2CCCN(S(=O)(=O)N3CCOCC3)C2)c1 (configuration not stated)	none
COc1cc(OC)cc(C(=O)Nc2cnc(-c3ccccc3)nc2)c1	USP17 inh 52
COc1ccc(C(=O)Nc2nnc3ccccn23)cc1OC	none
O=c1c(-c2nc(C3CC3)no2)cccn1Cc1c(F)cccc1Cl	USP28 inh 85
CN1C(=O)c2cc(S(=O)(=O)NCc3ccc(F)cc3)ccc2Oc2cccnc21	none
Cc1oc(-c2[nH]ncc2C(=O)N(C)C)cc1S(=O)(=O)Nc1ccccc1	USP30 inh 30
O=C(CN1C(=O)C2CCCC2=Nc2ccccc21)Nc1cc(F)ccc1F (configuration not stated)	USP17 inh 59.8
Cc1ccc(-c2cc3c(=O)n(Cc4noc(CN5CCCCC5)n4)ccn3n2)cc1	none
O=C(c1cn(-c2ccccc2)nc1-c1ccccc1)N1CCN(CCN2CCCC2)CC1	none
O=C(Cn1cccc(S(=O)(=O)N2CCCCCC2)c1=O)Nc1ccccc1	none
Cc1nnc(NC(=O)C2CCN(S(=O)(=O)c3ccc(Cl)cc3)CC2)o1	none
C=C1CCC[C@]2(C)C[C@H]3OC(=O)C(CN(C)Cc4ccccc4)[C@H]3CC12 (some centres not stated)	USP30 inh 30
O=C(CSc1ncnc2c1oc1ccccc12)NC1CCCCC1	USP30 inh 32.5
O=C(c1nc(CCS(=O)(=O)c2ccccc2)no1)N1CCOCC1	none
O=C(CCCn1c(=O)[nH]c2ccccc2c1=O)N1CCC(Cc2ccccc2)CC1	none
COc1ccc(Cl)c(NC(=O)C2CC(=O)Nc3cc(C)nn32)c1 (configuration not stated)	none
CC(=O)Nc1ccc(-n2cnc(C(=O)NC(C)c3ccccc3)c2)nc1 (configuration not stated)	USP17 inh 64
CS(=O)(=O)NC1CCCN(C(=O)Nc2cccc3ccccc23)C1 (configuration not stated)	USP17 inh 87, USP8 block 93
O=C(Nc1nccnc1C(=O)NCc1ccc2c(c1)OCO2)c1ccccc1	none
COc1cccc(CNc2ccc(-c3nc(-c4ccccc4)no3)nn2)c1	USP8 block 76
Cc1ccc(S(=O)(=O)CCc2nc(-c3ccc(N4CCC(C)CC4)cc3)no2)cc1	USP30 inh 45 (no result: USP17 inh)
CC1=C(CO)C(=O)O[C@@H]([C@@H](C)[C@H]2CC[C@H]3[C@@H]4C[C@H]5O[C@]56[C@@H](O)C=CC(=O)[C@]6(C)[C@H]4CC[C@]23C)C1	USP30 inh 83, USP17 inh 72, USP28 inh 44
O=C(Nc1ncc2c(n1)CC(c1ccco1)CC2=O)c1ccco1 (configuration not stated)	none
Fc1cccc(C2NCCN=C2NC2CCCCC2)c1 (configuration not stated)	none
CCc1ccc(OCc2nnc(SCC(=O)Nc3ccccc3OC)n2Cc2ccccc2)cc1	USP30 inh 49.3, USP17 inh 52.5
O=C(Nc1ccccc1)N1CCCN(c2c(Cl)cncc2Cl)CC1	USP30 inh 32.0
O=C(CCc1nc(CSc2nc3ccccc3o2)no1)Nc1ccccc1F	USP28 inh 48
O=C(c1nnn(Cc2ccc(Cl)cc2)c1-n1cccc1)N1CCCC1	USP28 inh 76
O=C(Nc1ccccc1Cl)C1Cc2ccccc2CN1C(=O)c1ccccc1 (configuration not stated)	USP8 block 36
O=C(Nc1ccccc1)c1nc(-c2cn(Cc3ccc(F)cc3)nn2)no1	USP30 inh 55.2, USP28 inh 37.4
COc1ccc(-c2cc(C(=O)NCCC3=CCCCC3)nn2C2CCS(=O)(=O)C2)cc1 (configuration not stated)	USP28 inh 43
Cc1cnn(CC2CN(Cc3ncc(C(C)(C)C)o3)CCO2)c1 (configuration not stated)	none
CCOC(=O)C1CCN(C(=O)Cn2c(=O)cc(C)c3c(-c4ccccc4)nn(-c4ccccc4)c32)CC1	USP30 inh 34
COCCn1c(SCC(=O)c2ccc(F)cc2)nc2ccccc21	USP17 inh 36
COc1ccc(OC)c(C(C(=O)NC2CCCCC2)N(C(=O)c2ccc3c(c2)OCCO3)c2ccc(C)cc2)c1 (configuration not stated)	USP30 inh 41, USP8 block 33
O=C(COC(=O)C(c1ccccc1)c1ccccc1)Nc1cc(S(=O)(=O)N2CCOCC2)ccc1N1CCCC1	none
Cc1ccc(-c2nc3c(c(=O)c4ccccc4n3C)c(=O)n2-c2ccc(F)cc2)cc1	USP17 inh 43
O=C1CC(c2ccco2)Cc2nc(N3CCc4ccccc4C3)ncc21 (configuration not stated)	USP17 inh 44 (no result: USP30 inh, USP28 inh)
Cc1cc(C(F)(F)F)c2c(C)nn(CC(=O)Nc3ccccn3)c2n1	none
COc1cc(-c2ccno2)ccc1S(=O)(=O)Nc1ccc(F)cc1C	none
NC(=O)c1c(NC(=O)c2cc(-c3ccccc3Cl)nc3ccccc23)sc2c1CCCCC2	none
Cn1c(CCN2CCCC2)nc2cc(NC(=O)c3ccccc3)ccc21	USP17 inh 59
O=C(Nc1nc2ccccc2s1)c1nnn(-c2ccccc2)n1	none
COc1ccccc1Nc1cc(C(C)C)nc2nc(-c3cccnc3)nn12	none
COc1cc(C2CC(=O)c3cnc(N4CCc5ccccc54)nc3C2)cc(OC)c1OC (configuration not stated)	none

Source: PubChem BioAssay
